Results as given in PubChem BioAssay (EPA / NIEHS).
Values joined by “and” are separate entries in the source; they are usually repeats but may differ in a detail not shown here. Equal values may be shown once. Results filed as inconclusive are left out. Active and inactive are the calls of the source. Rule for the calls: active = hit-call score of the fitted dose curve at least 0.9, where 1 is the maximum; inconclusive = response in the unintended direction; inactive = score below 0.9.

The compounds below were run against human Muscarinic, M4 Receptor, CHRM4 (gene 1132) (UniProt P08173) (assay: NVS_GPCR_hM4: NovaScreen (NVS) G Protein-Coupled Receptor Assay for human Muscarinic, M4 Receptor (AID 2283274)).
human Muscarinic, M4 Receptor, CHRM4 (gene 1132), sequence (P08173 whole entry, looked up): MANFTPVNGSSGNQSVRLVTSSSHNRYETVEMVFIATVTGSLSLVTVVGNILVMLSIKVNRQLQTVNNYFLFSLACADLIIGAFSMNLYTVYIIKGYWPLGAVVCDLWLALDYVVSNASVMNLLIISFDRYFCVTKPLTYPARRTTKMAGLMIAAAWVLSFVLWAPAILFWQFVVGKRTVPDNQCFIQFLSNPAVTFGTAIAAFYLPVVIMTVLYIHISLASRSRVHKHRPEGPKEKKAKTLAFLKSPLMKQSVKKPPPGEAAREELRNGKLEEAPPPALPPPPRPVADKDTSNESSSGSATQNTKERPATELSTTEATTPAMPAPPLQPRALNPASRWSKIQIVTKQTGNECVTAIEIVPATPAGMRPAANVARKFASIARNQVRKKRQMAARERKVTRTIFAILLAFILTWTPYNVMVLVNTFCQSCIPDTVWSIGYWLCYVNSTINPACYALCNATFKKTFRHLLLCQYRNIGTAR
Summary of the method: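 Filter-based scintillation counting of radioligand bound to CHO-expressed human M4 preparations after 1 h; loss of signal fitted versus DMSO. Initial duplicate testing at 25 uM, concentration-response follow-up for actives.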
`COc1ccc(C(c2ccc(OC)cc2)C(Cl)(Cl)Cl)cc1` was tested, and the outcome was “inactive”. For `CN(C)C(=S)SSC(=S)N(C)C`, the outcome was “inactive”. `CCCC1COC(Cn2cncn2)(c2ccc(Cl)cc2Cl)O1` (stereo unspecified) was tested, and the outcome was “inactive”. With `COC(=O)C=C(C)OP(=O)(OC)OC` the outcome was “inactive”.

These compounds were tested against human Neuropeptide Receptor Y1 (NPY1), NPY1R (gene 4886) (UniProt P25929) (assay: NVS_GPCR_hNPY1: NovaScreen (NVS) G Protein-Coupled Receptor Assay for human Neuropeptide Receptor Y1 (NPY1) (AID 2283276)).
human Neuropeptide Receptor Y1 (NPY1), NPY1R (gene 4886), sequence (P25929 whole entry, looked up): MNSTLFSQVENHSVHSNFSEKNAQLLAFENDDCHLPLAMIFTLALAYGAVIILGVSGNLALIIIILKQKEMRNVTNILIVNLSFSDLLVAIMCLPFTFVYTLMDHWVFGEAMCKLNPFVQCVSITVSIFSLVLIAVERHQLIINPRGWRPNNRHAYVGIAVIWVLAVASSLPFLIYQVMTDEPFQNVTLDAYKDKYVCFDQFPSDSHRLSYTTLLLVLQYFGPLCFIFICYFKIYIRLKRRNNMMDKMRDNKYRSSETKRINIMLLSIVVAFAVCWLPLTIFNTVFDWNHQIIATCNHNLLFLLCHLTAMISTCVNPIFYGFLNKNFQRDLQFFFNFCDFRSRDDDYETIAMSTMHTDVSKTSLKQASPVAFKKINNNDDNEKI
Summary of the method: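 Displacement of specific radioligand from NPY1 receptor of SK-N-MC origin, read by filtration and scintillation after 1 h. Compounds first tested at 25 uM in duplicate, then actives in concentration series; signal loss relative to DMSO.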
`CNC(=S)S` was tested, and the outcome was “inactive”. With `CCCCNC(=O)OCC#CI` the AC50 was 15.9 µM (active) and 14.4 µM (active). With `CN(C)C(=S)SSC(=S)N(C)C` the AC50 was 14.7 µM (active). `CS/C(C)=N/OC(=O)N(C)SN(C)C(=O)O/N=C(\C)SC` was tested, and the AC50 was 25 µM (active).

Each compound was assayed against human Neurokinin, NK2 Receptor, TACR2 (gene 6865) (UniProt P21452) (assay: NVS_GPCR_hNK2: NovaScreen (NVS) G Protein-Coupled Receptor Assay for human Neurokinin, NK2 Receptor (AID 2283278);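 note: actives reduce bound radioligand signal relative to DMSO baseline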).
human Neurokinin, NK2 Receptor, TACR2 (gene 6865), sequence (P21452 whole entry, looked up): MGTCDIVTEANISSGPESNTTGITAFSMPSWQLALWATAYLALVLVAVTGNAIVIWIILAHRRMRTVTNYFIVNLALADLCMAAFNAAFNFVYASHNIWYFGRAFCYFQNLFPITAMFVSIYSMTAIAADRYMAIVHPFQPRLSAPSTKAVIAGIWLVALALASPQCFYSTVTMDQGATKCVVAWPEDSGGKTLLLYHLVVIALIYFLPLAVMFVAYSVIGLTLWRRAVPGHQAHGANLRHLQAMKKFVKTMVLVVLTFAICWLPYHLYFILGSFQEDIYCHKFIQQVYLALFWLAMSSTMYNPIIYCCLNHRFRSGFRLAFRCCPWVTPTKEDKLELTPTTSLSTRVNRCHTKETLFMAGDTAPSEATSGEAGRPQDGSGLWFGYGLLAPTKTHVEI
Summary of the method: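 Test chemicals displace a radioligand from receptor prepared from CHO cells in a cell-free format, read after 4 hours by scintillation counting on filters. Screening starts at 25 uM in duplicate, and active chemicals then go to concentration series.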
For `Cc1ccc(-c2c(Cl)nc(C#N)n2S(=O)(=O)N(C)C)cc1`, the outcome was “inactive”. With `COc1ccc(C(c2ccc(OC)cc2)C(Cl)(Cl)Cl)cc1` the outcome was “inactive”. `CCOC(=O)C(Cl)Cc1cc(-n2nc(C)n(C(F)F)c2=O)c(F)cc1Cl` (stereo unspecified) was tested, and the outcome was “inactive”.
